Here are results for 15 molecules from PubChem BioAssay.

For part of these data: Results with a measured potency or affinity are listed apart. Calls of active or inactive are those of the source.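 Rule for the calls, unless noted: active = membrane potential signal rise above negative control mean plus 3 SD in both duplicates, also active in the earlier TRPC4 screen; inactive = the rest.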

Assay [1] relates to TRPC4 beta (transient receptor potential cation channel C4), mouse. In words: TRPC4 cation channel opening, retest – cell-based, Fluo4 calcium, HEK293 TRPC4beta/mu-opioid, duplicates, 10 µM, confirmation (AID 2426;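 active = fluorescence ratio normalized to control raised more than 50% in primary screen plus both repeat runs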). The following applies: Fluo4 calcium fluorescence, at 10 µM; hits give high values.
For assay [2], the system named is transient receptor potential cation channel C4 beta (TRPC4), mouse. In words: TRPC4 cation channel opening, second retest – cell-based, second round, Fluo4, HEK293 TRPC4beta/mu-opioid, 1 µM, confirmation (AID 2461;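 active = primary screen active and over 50% activation in each of two duplicate runs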). To be noted: Fluo4 calcium fluorescence, at 1 µM; hits give high values.
In assay [3] the test system is TRPC4 (transient receptor potential cation channel C4 beta), mouse. In words: potentiation of DAMGO EC20 TRPC4 response – cell-based, second round, Fluo-4, HEK293 TRPC4beta/mu-opioid, 1 µM, confirmation (AID 2554;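 active = primary screen hit whose fluorescence ratio, in both repeats, exceeds the weak agonist control mean by 3 SD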). The following applies: DAMGO EC20, Fluo-4 calcium flux, at 1 µM; hits give high values. (In general: Calcium flux is commonly read through the fluorescence of an indicator in the cells.)

Assay [4] concerns TRPC4 beta (transient receptor potential cation channel C4), mouse. In words: potentiation of DAMGO EC20 TRPC4 response – cell-based, Fluo-4, HEK293 TRPC4beta/mu-opioid, confirmation (AID 2555;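 active = primary screen hit whose calcium fluorescence ratio, in both repeats, exceeds the weak agonist control mean by 3 SD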). The following applies: DAMGO EC20, Fluo-4 calcium flux, at 10 µM; hits give high values.
Assay [5] addresses Short transient receptor potential channel 4 (Mus musculus) (UniProt Q9QUQ5). In words: blockers of DAMGO-evoked TRPC4 calcium flux – cell-based, Fluo4, HEK293 TRPC4beta/mu-opioid, confirmation (AID 2636;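 active = calcium signal cut by more than 3 SD below the full-agonist control yet still positive, in both repeats and the earlier primary screen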). To be noted: at 10 µM; hits give high values.
The target is the same in assay [6]. In words: blockers of DAMGO-evoked TRPC4 calcium flux – cell-based, second round, Fluo4, HEK293 TRPC4beta/mu-opioid, 1 µM, confirmation (AID 2637;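 active = calcium signal ratio cut to more than 3 SD under the fully stimulated control mean yet still positive, in both repeats and the primary screen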). To be noted: at 1 µM; hits give high values.
Assay [7] shares this target. In words: calcium entry via TRPC4 opening agents – cell-based, HEK293 TRPC4/mu-opioid, Fluo-4 calcium, dose response (AID 434937;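 active = primary screen activator hit with a dose response curve and TRPC4 channel activation at any tested dose; inactive = no activation, no dose response, or not a primary hit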).
Assay [8] shares this target. In words: potentiation of DAMGO-evoked TRPC4 calcium signal – cell-based, HEK293 TRPC4/mu-opioid, Fluo-4 calcium, EC20 DAMGO, dose response (AID 434941;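 active = earlier screen potentiator hit that boosts the TRPC4 ion channel at some dose, with a dose response; inactive = no potentiation, no dose response, or not a prior hit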;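 note: calcium entry triggered by an EC20 dose of DAMGO at the co-expressed mu-opioid receptor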).
Assay [9] shares this target. In words: block of DAMGO-driven TRPC4 calcium entry – cell-based, HEK293 TRPC4/mu-opioid, Fluo-4 calcium, dose response (AID 434942;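 active = primary screen inhibitor hit that blocks the TRPC4 channel at some tested dose, yielding a dose curve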).
Assay [10] addresses Short transient receptor potential channel 6 (Mus musculus) (UniProt Q61143). In words: TRPC6 blockade by TRPC4 inhibitor hits – cell-based, HEK293, membrane potential dye, duplicate, selectivity assay for TRPC4 inhibitor project, confirmation (AID 434948;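 active = active in primary screen and both duplicates, each dropping signal beyond three positive-control SD with fluorescence still positive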). To be noted: HEK293 TRPC6, membrane potential dye fluorescence, at 10 µM, stimulated with maximal-effect acetylcholine; hits give high values.

Assay [11] shares this target. In words: TRPC6 opening by TRPC4 activator hits – cell-based, HEK293, membrane potential dye, duplicate, selectivity assay for TRPC4 activator project, confirmation (AID 434950).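 For activation: 0% = buffer only wells and 100% = acetylcholine maximal-effect wells.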 The following applies: HEK293 TRPC6, membrane potential fluorescence, at 10 µM; activation: hits give high values; outcome: activation.
The target is the same in assay [12]. In words: positive modulators of mouse TRPC6 channel – HEK293 cells, membrane potential dye, duplicate, selectivity assay for TRPC4 potentiator project, confirmation (AID 434952;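 active = compound raising the membrane signal above positive-control mean plus 3 SD in both repeats, and a primary screen hit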). The following applies: HEK293 TRPC6, membrane potential dye fluorescence, at 10 µM, maximal acetylcholine added after compound; hits give high values.
Assay [13] addresses Short transient receptor potential channel 4 (Mus musculus) (UniProt Q9QUQ5). In words: calcium flux activators in TRPC4/5HT1a cells, counter-screen for TRPC4 activator project, cell-based, second counter screen, HEK293 TRPC4/5HT1a, Fluo-4 (AID 434977;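 active = calcium signal rise above buffer-control mean plus 5 SD in both duplicates, and also a hit in the primary screen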). The following applies: Fluo-4 calcium flux, at 10 µM; hits give high values.
Assay [14] can be described thus: serotonin-gated TRPC4 signal block – cell-based, second counter screen, HEK293 TRPC4/5HT1a, Fluo-4, counter-screen for TRPC4 inhibitor project, confirmation (AID 434978;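 active = primary screen active whose calcium signal fell more than 3 SD beyond the full-serotonin control mean in both duplicate plates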;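 for outcome: serotonin given first at submaximal then at maximal dose after compound preincubation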). The following applies: Fluo-4 calcium flux, at 10 µM, serotonin added to trigger calcium flux; hits give high values.
The subject of assay [15] is TRPC4 (mouse), co-expressed with 5HT1a in HEK293. In words: enhancement of serotonin-evoked TRPC4 response – cell-based, second counter screen, HEK293 TRPC4/5HT1a, Fluo-4, counter-screen for TRPC4 potentiator project, confirmation (AID 434979;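 active = signal rise over 3 SD above mean of control wells given weak agonist, in both repeats and first screen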). To be noted: Fluo-4 calcium flux, at 10 µM, serotonin added at its EC20 dose; hits give high values. In general terms: The purpose of a counterscreen is to sort out artefacts and off-target activity.

Assay [16] can be described thus: nonspecific calcium rise without TRPC4 – cell-based, HEK293 mu-opioid receptor line, counter-screen for TRPC4 activator project, confirmation (AID 449723;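 active = hit in primary screen, with calcium signal over 5 SD above buffer well mean in both duplicates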;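 note: counter screen cells carry the mu-opioid receptor alone and lack TRPC4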). The following applies: HEK293 mu-opioid cells, Fluo-4 calcium fluorescence, at 10 µM; hits give high values.
A short description of assay [17]: nonspecific potentiation of DAMGO calcium response – cell-based, HEK293 mu-opioid receptor line, counter-screen for TRPC4 allosteric potentiator project, confirmation (AID 449724;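 active = calcium signal rise more than 3 SD above the low-dose agonist control mean, in both duplicate plates and the primary screen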;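 note: HEK293 cells carrying mu-opioid receptor only with no TRPC4 channel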). The following applies: HEK293 mu-opioid receptor cells, Fluo-4 calcium flux, at 10 µM, compound added before EC20 DAMGO stimulus; hits give high values.

Sequence of Short transient receptor potential channel 6 (Mus musculus) (Q61143 whole entry, looked up): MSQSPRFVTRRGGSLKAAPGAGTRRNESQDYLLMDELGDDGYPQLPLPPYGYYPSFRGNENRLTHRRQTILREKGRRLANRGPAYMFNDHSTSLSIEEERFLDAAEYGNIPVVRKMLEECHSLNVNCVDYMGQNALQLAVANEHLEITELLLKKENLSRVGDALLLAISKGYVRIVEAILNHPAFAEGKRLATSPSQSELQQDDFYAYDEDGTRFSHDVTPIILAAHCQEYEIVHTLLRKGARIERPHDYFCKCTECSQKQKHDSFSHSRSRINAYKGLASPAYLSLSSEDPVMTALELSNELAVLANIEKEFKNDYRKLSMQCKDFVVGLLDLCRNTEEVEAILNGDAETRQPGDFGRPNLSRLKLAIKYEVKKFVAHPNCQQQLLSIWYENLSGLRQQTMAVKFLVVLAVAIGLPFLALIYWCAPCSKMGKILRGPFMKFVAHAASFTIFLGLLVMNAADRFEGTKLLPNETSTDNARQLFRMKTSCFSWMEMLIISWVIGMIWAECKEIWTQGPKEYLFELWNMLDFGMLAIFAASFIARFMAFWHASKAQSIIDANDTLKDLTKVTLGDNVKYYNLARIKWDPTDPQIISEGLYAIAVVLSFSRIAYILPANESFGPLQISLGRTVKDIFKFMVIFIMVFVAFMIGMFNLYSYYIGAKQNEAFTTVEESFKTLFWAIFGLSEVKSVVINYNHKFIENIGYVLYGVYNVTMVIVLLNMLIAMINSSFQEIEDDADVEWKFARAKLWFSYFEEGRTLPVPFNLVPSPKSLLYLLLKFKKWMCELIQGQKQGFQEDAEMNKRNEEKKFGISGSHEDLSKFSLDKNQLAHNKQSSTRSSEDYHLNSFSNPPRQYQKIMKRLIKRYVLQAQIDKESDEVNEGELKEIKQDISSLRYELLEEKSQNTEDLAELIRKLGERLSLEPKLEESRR
Sequence of Short transient receptor potential channel 4 (Mus musculus) (Q9QUQ5 whole entry, looked up): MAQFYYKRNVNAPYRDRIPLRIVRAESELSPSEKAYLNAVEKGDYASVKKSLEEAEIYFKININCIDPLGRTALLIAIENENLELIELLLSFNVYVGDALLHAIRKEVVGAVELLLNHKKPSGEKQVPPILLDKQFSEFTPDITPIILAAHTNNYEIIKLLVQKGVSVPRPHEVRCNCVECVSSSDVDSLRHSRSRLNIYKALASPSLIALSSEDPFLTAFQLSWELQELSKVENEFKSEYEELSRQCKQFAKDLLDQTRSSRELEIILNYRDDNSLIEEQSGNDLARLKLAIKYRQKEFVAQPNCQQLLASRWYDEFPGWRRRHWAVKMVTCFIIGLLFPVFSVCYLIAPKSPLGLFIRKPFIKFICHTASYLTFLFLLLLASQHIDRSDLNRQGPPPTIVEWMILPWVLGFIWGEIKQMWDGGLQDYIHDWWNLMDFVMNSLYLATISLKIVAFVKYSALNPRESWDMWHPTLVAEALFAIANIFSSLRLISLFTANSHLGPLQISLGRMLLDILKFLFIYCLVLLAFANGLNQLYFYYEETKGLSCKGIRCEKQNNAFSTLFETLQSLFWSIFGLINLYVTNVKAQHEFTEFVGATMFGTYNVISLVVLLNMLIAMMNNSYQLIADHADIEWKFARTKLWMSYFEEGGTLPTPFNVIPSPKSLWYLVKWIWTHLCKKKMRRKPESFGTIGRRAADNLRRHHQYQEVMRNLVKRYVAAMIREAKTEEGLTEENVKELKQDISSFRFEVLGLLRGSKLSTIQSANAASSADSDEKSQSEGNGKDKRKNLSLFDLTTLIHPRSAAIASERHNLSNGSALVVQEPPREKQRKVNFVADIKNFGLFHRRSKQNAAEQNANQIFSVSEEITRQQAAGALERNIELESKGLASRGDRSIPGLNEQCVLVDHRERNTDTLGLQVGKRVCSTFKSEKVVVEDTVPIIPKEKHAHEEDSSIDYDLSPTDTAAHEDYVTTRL

In the case of `CCN1CCN(c2ccc(S(=O)(=O)N3CCCCC3)cc2NC(=O)c2cccc(C(F)(F)F)c2)CC1`, the result in [1], in assay [2], in assay [3], in [5], in assay [6] and in assay [7] was inactive. Also, the result in [8], in assay [9], in [10], in assay [11], in [12] and in assay [13] was inactive. For the same molecule, the result in [14], in [16] and in [17] was inactive. Moreover, the potentiation is 21% (active) in assay [4] and 21.1% (active) in [15].
As for `O=C(OCCCCN1C(=O)c2ccccc2C1=O)c1ccc(S(=O)(=O)N2CCCC2)cc1`, the result in assay [1], in [2], in [3], in assay [4], in assay [5] and in [6] was inactive. The result in [7], in assay [8], in assay [9], in [10], in [11] and in assay [12] was inactive. For the same molecule, the outcome in assay [13], in assay [14], in [15], in [16] and in assay [17] was inactive.
Turning to `CCCN(C(=O)COC(=O)C12CCC(=O)N1c1ccccc1S2)c1c(N)n(Cc2ccccc2)c(=O)[nH]c1=O` (stereo not given), the result in [1], in assay [2], in assay [3], in assay [4], in assay [6] and in [7] was inactive. The outcome in [8], in [9], in assay [10], in assay [12], in assay [13] and in assay [14] was inactive. The result in [15], in assay [16] and in assay [17] was inactive. The inhibition in assay [5] was 52% (active). For the same molecule, the activation in assay [11] is 28% (active).
As for `COc1ccc(Cc2noc(CN(C)CC3CCN(Cc4ccccc4)CC3)n2)cc1OC`, the outcome in assay [1], in assay [2], in assay [3], in assay [4], in assay [5] and in assay [6] was inactive. Also, the outcome in [7], in [8], in [9], in [10], in assay [11] and in [12] was inactive. The result in assay [13], in [14], in [15], in assay [16] and in assay [17] was inactive.
Consider `COc1ccccc1-c1cc(-c2ccccc2)nc(=O)[nH]1`, for which the result in [1], in assay [2], in [3], in [5], in [6] and in [7] was inactive. Further, the outcome in assay [8], in assay [9], in assay [10], in assay [11], in assay [12] and in assay [13] was inactive. Also, the result in assay [14], in [16] and in assay [17] was inactive. For the same molecule, the figures for the potentiation in assay [4] and in [15] were 22% (active) and 51.2% (active), respectively.
As to `Cc1cc(Nc2ccc3c(c2)OCCO3)c2cccc(C)c2n1`, the outcome in assay [1], in [2], in [3], in assay [4], in [5] and in [6] was inactive. The outcome in assay [7], in [8], in assay [9], in assay [10], in [11] and in assay [12] was inactive. Moreover, the result in assay [13], in assay [14], in assay [15], in assay [16] and in assay [17] was inactive.
For `Cc1ccc(NC(=O)CN(C)C(=O)CNC(=O)c2sc3ccccc3c2Cl)cc1`, the result in assay [1], in [2], in [3], in assay [4], in [5] and in [6] was inactive. Moreover, the outcome in [7], in assay [8], in assay [9], in [10], in assay [11] and in [12] was inactive. For the same molecule, the result in assay [13], in [14], in assay [16] and in assay [17] was inactive. The potentiation in [15] was 29.5% (active).
Regarding `CCC(=O)c1cc2c(C)cc(=O)oc2c(C)c1OC(=O)C(C)C`, the outcome in assay [1], in assay [2], in assay [3], in assay [4], in assay [6] and in [7] was inactive. Also, the outcome in [8], in assay [9], in assay [10], in assay [11], in [12] and in [13] was inactive. Moreover, the outcome in [15], in assay [16] and in [17] was inactive. The inhibition in assay [5] is 85% (active); in [14], 12.2% (active).
With `CC(Oc1ccc(Cl)cc1Cl)C(=O)N(C)c1ccccc1` (stereo not given), the outcome in assay [1], in assay [2], in assay [3], in [4], in [5] and in assay [6] was inactive. Moreover, the outcome in [7], in [8], in assay [9], in assay [10], in assay [11] and in assay [12] was inactive. Besides, the outcome in assay [13], in assay [14], in [15], in assay [16] and in assay [17] was inactive.
Take `COc1cccc(NC(=O)COc2c(F)c(F)c(C(F)(F)F)c(F)c2F)c1`: the outcome in assay [1], in assay [2], in assay [3], in assay [4], in assay [5] and in [6] was inactive. Further, the outcome in assay [7], in assay [8], in assay [9], in [10], in [11] and in [12] was inactive. The outcome in assay [13], in [14], in [15], in assay [16] and in [17] was inactive.
In the case of `CN1CCN(NC(=O)c2cccc(Br)c2)CC1`, the outcome in assay [1], in assay [2], in assay [5], in [6], in assay [7] and in assay [8] was inactive. The result in assay [9], in assay [10], in [11], in assay [12], in assay [13] and in [14] was inactive. Also, the result in assay [16] and in assay [17] was inactive. For the same molecule, the potentiation in assay [3] is 8% (active); in assay [4], 18% (active); in assay [15], 21.8% (active).
For the molecule `Clc1ccc2nc(CN3CCCc4ccccc43)cn2c1`, the outcome in assay [1], in assay [2], in assay [3], in assay [5], in assay [6] and in [7] was inactive. Also, the result in assay [8], in assay [9], in assay [10], in [11], in assay [12] and in assay [13] was inactive. The outcome in assay [14], in assay [16] and in assay [17] was inactive. Also, the values for the potentiation in [4] and in assay [15] were 12% (active) and 28% (active), respectively.
As for `OCCNc1nc(Nc2ccccc2)nc2ccccc12`, the outcome in assay [1], in [2], in assay [3], in [4], in assay [5] and in assay [6] was inactive. Besides, the outcome in assay [7], in assay [8], in assay [9], in [10], in assay [11] and in assay [12] was inactive. Further, the result in [13], in assay [14], in [15], in assay [16] and in [17] was inactive.
Take `Cc1cc(OCCN2CCCCC2)nc2ccccc12`: the outcome in assay [1], in assay [2], in assay [3], in [4], in assay [5] and in assay [6] was inactive. The outcome in assay [7], in assay [8], in assay [9], in [10], in assay [11] and in assay [12] was inactive. Moreover, the outcome in assay [13], in assay [14], in assay [16] and in assay [17] was inactive. In addition, the potentiation in assay [15] is 13.7% (active).
`CCSc1ccccc1C(=O)NCCc1ccccc1`: the result in assay [1], in [2], in assay [3], in assay [4], in assay [5] and in assay [6] was inactive. Also, the result in [7], in assay [8], in assay [9], in [10], in assay [11] and in assay [12] was inactive. The result in [13], in assay [14], in assay [15], in assay [16] and in [17] was inactive.

The term inhibition denotes how much of the control response was suppressed.
